Rtt109 Vps75 = blocks Candida albicans Rtt109/Vps75 acetyltransferase activity | Q5AAJ8 | purified Rtt109/Vps75, ThioGlo CoA-SH fluorescence, 4 h | inhibition, % at 34.9 µM | hit rate 0.16% among 330,000 | AID 540336;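 active = inhibition of at least 50% in every replicate; inconclusive = best replicate reaches 50% inhibition but some replicates fall short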
DENV2 CPE = inhibitors of DENV2 cytopathic effect | DENV2-infected cells, cytopathic effect rescue, plate reader | CPE inhibition, % at 9.99 µM | hit rate 1.7% among 350,000 | AID 651640; in the data active = CPE inhibition above about 20%, passing the limit was not always enough; inconclusive = no clear call, values can overlap the other calls; tested in BHK-21 cells
PDI turbidity = inhibitors of human protein disulfide isomerase. inhibition, % at 10 µM. hit rate 0.052% among 350,000. PDI insulin aggregation turbidity, A650, 90 min;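 active = mean inhibition across replicates of 30% or more, whatever share of single replicates reach that level; inconclusive = mean inhibition below 30% while every single replicate reaches 30%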
SIRT5 inh = sirtuin-5 (human) deacylase inhibition; inhibition, % at 15 µM; hit rate 1.1% among 330,000; Q9NXA8; Purified SirT5, succinyl-peptide AMC, trypsin-coupled fluorescence; in the data active = inhibition above about 15%; inconclusive = no clear call, values can overlap the other calls
Target sequence (Q9NXA8 whole entry, looked up): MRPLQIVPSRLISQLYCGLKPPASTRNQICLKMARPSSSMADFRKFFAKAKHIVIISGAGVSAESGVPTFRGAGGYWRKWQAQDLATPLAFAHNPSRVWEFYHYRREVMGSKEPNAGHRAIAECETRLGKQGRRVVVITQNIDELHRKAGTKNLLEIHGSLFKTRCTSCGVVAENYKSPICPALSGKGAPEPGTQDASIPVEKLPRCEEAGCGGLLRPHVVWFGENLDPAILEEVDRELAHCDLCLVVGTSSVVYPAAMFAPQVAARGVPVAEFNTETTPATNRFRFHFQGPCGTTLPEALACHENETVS
ERp5 block = ERp5 (human) disulfide isomerase inhibition. AID 651711. inhibition, % at 9.99 µM. ERp5 insulin aggregation, absorbance 650 nm, 90 min. hit rate 0.05% among 350,000. Q15084;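 active = mean replicate inhibition above about 25%, with every replicate also reaching it, limit read from the data, passing the limit was not always enough; inconclusive = only one of those two criteria met; inactive = neither criterion met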
Target sequence (Q15084 whole entry, looked up): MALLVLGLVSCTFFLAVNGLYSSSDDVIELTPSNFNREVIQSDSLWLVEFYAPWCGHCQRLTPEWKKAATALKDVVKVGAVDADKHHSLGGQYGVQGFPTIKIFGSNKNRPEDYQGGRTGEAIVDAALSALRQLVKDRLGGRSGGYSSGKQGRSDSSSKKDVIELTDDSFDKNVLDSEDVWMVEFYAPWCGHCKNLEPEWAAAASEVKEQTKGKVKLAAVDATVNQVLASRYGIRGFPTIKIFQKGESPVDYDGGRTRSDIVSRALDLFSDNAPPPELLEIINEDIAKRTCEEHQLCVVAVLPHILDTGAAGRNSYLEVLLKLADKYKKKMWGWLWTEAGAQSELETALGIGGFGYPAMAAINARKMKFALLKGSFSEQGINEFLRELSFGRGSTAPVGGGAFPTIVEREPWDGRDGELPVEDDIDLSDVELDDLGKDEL
Of the large screens only hits and unclear results are named; the others gave an inactive call; ! = a repeat was not active. Rows were chosen to be rich in hits. Some 2.3% of all compounds tested hit in one or more screens of this group.

O=C(C[C@H]1CC[C@H]2[C@@H](COC[C@@H](O)CN2S(=O)(=O)c2cccc(Cl)c2)O1)Nc1ccc(-c2ccccc2)cc1	SIRT5 inh 19 (no result: Rtt109 Vps75, PDI turbidity)
COC(=O)CNC(=O)C1Nc2ccccc2C2C=CCC12 (stereo not given)	none (no result: SIRT5 inh)
CCc1ccccc1NC(=O)Cn1cccc1C1=NC(c2ccccc2)CO1 (stereo not given)	none (no result: DENV2 CPE, SIRT5 inh, ERp5 block)
O=C(C[C@H]1CC[C@H](NC(=O)c2ccc3c(c2)OCO3)[C@H](CO)O1)NCc1ccc(Cl)cc1	none (no result: Rtt109 Vps75, PDI turbidity)
COc1ccc(C#Cc2cnc3c(c2)C(=O)N([C@@H](C)CO)C[C@H](C)[C@@H](CN(C)CC2CCCC2)O3)cc1	none (no result: Rtt109 Vps75, PDI turbidity)
CN(C)C(=O)[C@@H]1[C@@H](CO)[C@@H]2Cn3c(ccc(/C=C/c4ccccc4)c3=O)[C@@H]2N1C(=O)c1cnccn1	none (no result: Rtt109 Vps75, PDI turbidity)
O=C(Nc1ccc(O)c(-c2nc3ccccc3s2)c1)c1cccs1	none
CC(C)CNC(=O)C1Nc2ccccc2C2C=CCC12 (stereo not given)	DENV2 CPE 63 (no result: SIRT5 inh)
O=C(c1cccc(Cl)c1)N1CCC2(CC1)NCCc1[nH]cnc12	DENV2 CPE 27
COc1ccc(S(=O)(=O)Nc2ccc3c(c2)C(=O)N([C@@H](C)CO)C[C@H](C)[C@@H](CN(C)Cc2ccc(Oc4ccccc4)cc2)O3)cc1	SIRT5 inh 25 (no result: Rtt109 Vps75, PDI turbidity)
O=C(N[C@@H]1CC[C@@H](CCNC(=O)C2CCCC2)O[C@H]1CO)c1ccncc1	none (no result: Rtt109 Vps75, PDI turbidity)
O=C(Nc1ccc(SC(F)F)cc1)C1CC(=O)N(Cc2ccccc2)C1 (stereo not given)	DENV2 CPE 22
COCCN(C(=S)Nc1cccc(C)c1)C(C)c1cccs1 (stereo not given)	DENV2 CPE 30
Cc1ccc(S(=O)(=O)Nc2ccc3c(c2)C(=O)N([C@@H](C)CO)C[C@H](C)[C@H](CN(C)Cc2ccc(C(=O)O)cc2)OCCCC[C@H](C)O3)cc1	none (no result: Rtt109 Vps75, PDI turbidity)
Cc1oc2ccc(O)cc2c1C(=O)c1ccc([N+](=O)[O-])cc1	none
N=C1/C(=C\c2ccc(Br)o2)C(=O)N=C2SC(CC(=O)N3CCOCC3)=NN12	SIRT5 inh 28
Cc1noc(C)c1S(=O)(=O)Nc1ccc2c(c1)C(=O)N([C@@H](C)CO)C[C@H](C)[C@H](CN(C)C(=O)CCC(F)(F)F)OCCCC[C@H](C)O2	DENV2 CPE 34 (no result: Rtt109 Vps75, PDI turbidity)
O=C(CN1CCOCC1)NCC[C@H]1CC[C@H](NC(=O)Nc2ccc(C(F)(F)F)cc2)[C@H](CO)O1	none (no result: Rtt109 Vps75, PDI turbidity)
COc1ccc2c3c([nH]c2c1)[C@@H](CO)N(CC1CC1)CC31CN(C(=O)NC2CCCC2)C1	none (no result: Rtt109 Vps75, PDI turbidity)
CCCNC(=O)C[C@@H]1CC[C@H]2[C@H](COc3ccc(NC(=O)Nc4c(C)noc4C)cc3C(=O)N2C)O1	DENV2 CPE inconclusive (no result: Rtt109 Vps75, PDI turbidity)
COc1ccc(S(=O)(=O)N(C)C[C@H]2OCCCC[C@@H](C)Oc3ccc(NS(=O)(=O)c4cccs4)cc3C(=O)N([C@@H](C)CO)C[C@@H]2C)cc1	none (no result: Rtt109 Vps75, PDI turbidity)
CCCNC(=O)N1CC2(CCN(Cc3cccc(OC)c3)CC2)c2c([nH]c3cc(OC)ccc23)[C@@H]1CO	none (no result: Rtt109 Vps75, PDI turbidity, SIRT5 inh, ERp5 block)
Cc1cn([C@H]2C=C[C@@H](CO)O2)c(=O)[nH]c1=O	DENV2 CPE 29!
C[C@@H]1CCCCO[C@@H](CN(C)Cc2ccc(Cl)c(Cl)c2)[C@@H](C)CN([C@H](C)CO)C(=O)c2cc(NC(=O)NC3CCCCC3)ccc2O1	none (no result: Rtt109 Vps75, PDI turbidity)
Cc1ccc(S(=O)(=O)Nc2ccc3c(c2)C(=O)N([C@@H](C)CO)C[C@@H](C)[C@H](CN(C)S(=O)(=O)c2cccs2)OCCCC[C@@H](C)O3)cc1	none (no result: Rtt109 Vps75, PDI turbidity)
Cc1ccccc1S(=O)(=O)N1C[C@H](O)COC[C@H]2O[C@H](CC(=O)O)CC[C@@H]21	none (no result: Rtt109 Vps75, PDI turbidity)
CN(C)C(=O)CCC(=O)N1CCCC(N2CCN(c3cccc(C(F)(F)F)c3)CC2)C1 (stereo not given)	none
CCCCCCCC1c2c(c(C)c(C)oc2=O)Oc2c(C)c(C)oc(=O)c21	DENV2 CPE 89 (no result: SIRT5 inh)
O=C(CCN1CCCCC1)NCC[C@H]1CC[C@H](NS(=O)(=O)c2cccc(F)c2)[C@H](CO)O1	none (no result: Rtt109 Vps75, PDI turbidity)
O=C(N/N=C/c1ccc(OC(=O)c2ccccc2)cc1)c1ccc(CN2CCOCC2)cc1	none (no result: DENV2 CPE, SIRT5 inh, ERp5 block)
CCCCCCCNC(=O)C1(CC2CC(c3ccccc3)=NO2)CCN(C(=O)OC(C)(C)C)CC1 (stereo not given)	SIRT5 inh 17
Cc1[nH]n(-c2ccccc2)c(=O)c1C=NC1CCCCC1	Rtt109 Vps75 59
Cc1cc(C)c2nc(N3C(=O)C(O)=C(C(=O)c4ccco4)C3c3ccc(O)cc3)sc2c1 (stereo not given)	SIRT5 inh 17.4
O=C1CN(C(=O)/C=C/c2ccc(Cl)cc2)c2ccccc2N1	Rtt109 Vps75 56
CCCCCCOc1ccc(N2C(=O)CC(N3CCN(CCN=CC4=C(O)CC(C)(C)CC4=O)CC3)C2=O)cc1 (stereo not given)	none
C[C@H]1CCCCO[C@H](CN(C)S(=O)(=O)c2ccccc2)[C@@H](C)CN([C@@H](C)CO)C(=O)c2cc(NC(=O)C3CCCCC3)ccc2O1	DENV2 CPE inconclusive (no result: Rtt109 Vps75, PDI turbidity)
Cc1ccc(S(=O)(=O)Nc2ccc3c(c2)C(=O)N([C@H](C)CO)C[C@@H](C)[C@@H](CN(C)Cc2ccc(C(F)(F)F)cc2)OCCCC[C@H](C)O3)cc1	SIRT5 inh 20 (no result: Rtt109 Vps75, PDI turbidity)
CC(/C=C1\SC(=S)N(C(C(=O)O)c2ccccc2)C1=O)=C\c1ccccc1 (stereo not given)	Rtt109 Vps75 66
Cc1ccc(-c2nc3ccccc3n2C(C(=O)NC(C)(C)C)C2CC2)cc1 (stereo not given)	DENV2 CPE 31 (no result: Rtt109 Vps75, PDI turbidity, SIRT5 inh)
COc1ccccc1CNC(=O)C[C@H]1CC[C@H]2[C@@H](COc3ccc(NC(=O)c4ccno4)cc3C(=O)N2C)O1	none (no result: Rtt109 Vps75, PDI turbidity)
N=C1/C(=C/c2ccco2)C(=O)N=C2SC(CC(=O)N3CCCC3)=NN12	SIRT5 inh 20
CCC(=O)N1C[C@@H]2[C@H](c3ccccc31)[C@@H](CO)N2Cc1cc(F)ccc1F	none (no result: Rtt109 Vps75, PDI turbidity)
CCc1ccc2c(F)cccc2n1	DENV2 CPE 60 (no result: Rtt109 Vps75, PDI turbidity)
CCC(=O)N(C)C[C@H]1Oc2cc(-c3ccc(C#N)cc3)ccc2S(=O)(=O)N([C@@H](C)CO)C[C@H]1C	none (no result: Rtt109 Vps75, PDI turbidity, ERp5 block)
CN(C)CCCNC(=O)C[C@@H]1CC[C@@H]2[C@H](COC[C@@H](O)CN2S(=O)(=O)c2ccc(F)cc2)O1	none (no result: Rtt109 Vps75, PDI turbidity)
CC(C)CC#Cc1ccc([C@H]2[C@@H](CO)N3CCCCN(C(=O)c4ccc5c(c4)OCO5)C[C@@H]23)cc1	DENV2 CPE 23.7 (no result: Rtt109 Vps75, PDI turbidity)
Cc1c([N+](=O)[O-])cc(C(=O)NCc2ccc(F)cc2)cc1[N+](=O)[O-]	SIRT5 inh 111
C[C@H](CO)N1C[C@H](C)[C@@H](CN(C)C(=O)NC2CCCCC2)Oc2cc(/C=C/c3ccccc3)ccc2S1(=O)=O	none (no result: Rtt109 Vps75, PDI turbidity)
COc1cccc(-c2ccc3c(c2)O[C@H](CN(C)Cc2ccncc2)[C@H](C)CN([C@@H](C)CO)S3(=O)=O)c1	none (no result: Rtt109 Vps75, PDI turbidity)
C[C@H]1CN([C@@H](C)CO)C(=O)c2cc(NS(=O)(=O)c3ccccc3)ccc2O[C@H]1CN(C)S(C)(=O)=O	none (no result: Rtt109 Vps75, PDI turbidity)
CCC(=O)N1C[C@H]2[C@@H](c3ccccc31)[C@@H](CO)N2CC1CCCC1	SIRT5 inh 16 (no result: Rtt109 Vps75, PDI turbidity)
CC1CCc2c(sc(N)c2C(N)=O)C1 (stereo not given)	Rtt109 Vps75 50 (no result: DENV2 CPE)

Assay outcomes: PubChem, Broad Institute
